Bioassay records as filed in PubChem.
The list is not random: actives were taken first. Their share in the collection is about 3.7%.
NALP3 yeast inh: NALP3 inflammasome inhibitors in reconstituted yeast, primary screen, luminescence, uHTS | Yeast reconstituted NLRP3/ASC/caspase-1, beta-gal luminescence, 24 h | inhibition, % at 10 µM | 330,000 compounds, 0.39% hits;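 active = inhibition of 50% or more; inactive = inhibition below 50%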;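 also: plate controls were induced DMSO wells for no effect and uninduced yeast grown without galactose for full effect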
PfHsp90 set2: growth inhibition of PfHsp90-expressing yeast, primary screen, antimalarial PfHsp90 inhibitor project, S. cerevisiae, BacTiter-Glo luminescence, single point, set 2; BacTiter-Glo ATP, 48 h; yeast lacking PDR1 and PDR3 efflux regulators; inhibition, % at 9.4 µM; 310,000 compounds, 0.32% hits; AID 504621, 2011;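 active = every replicate shows inhibition above about 80%, whatever the replicate mean, limit read from the data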;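 also: 0% = DMSO neutral controls and 100% = 20 µM radicicol positive controls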
tim23-1 inh: growth inhibitors of tim23-1 mutant yeast, primary screen, luminescence, uHTS. S. cerevisiae tim23-1 growth, BacTiter-Glo luminescence, 24 h. inhibition, % at 20 µM. 330,000 compounds, 1.3% hits. AID 463212, 2010;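 active = growth inhibition of the mutant yeast at or above 50%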;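 also: temperature-sensitive mutant grown at 25 °C; plate controls were DMSO-treated mutant yeast for no effect and medium wells lacking yeast for full effect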
tim10-1 inh: growth inhibitors of tim10-1 mutant yeast, primary screen, luminescence, uHTS; S. cerevisiae tim10-1 ts strain growth, BacTiter-Glo, 24 h; inhibition, % at 20 µM; 330,000 compounds, 2.2% hits;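 active = inhibition of at least 40%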;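 also: mutant grown at 25 °C; 0% = DMSO wells with yeast and 100% = wells holding no yeast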
TIM10 inh: growth inhibitors of isogenic TIM10 control yeast, primary screen, counter-screen for tim10-1 yeast inhibitor project, luminescence, uHTS | AID 463195, 2010 | S. cerevisiae TIM10 strain growth, BacTiter-Glo luminescence, 24 h | inhibition, % at 10 µM | 330,000 compounds, 1.4% hits;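 active = inhibition of 40% or more at the single tested concentration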;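 also: wild-type TIM10 isogenic control strain grown at permissive 25 °C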
tim10-1 confirm: growth inhibitors of tim10-1 mutant yeast, confirmation, single concentration, luminescence, S. cerevisiae. shares compounds with tim10-1 inh. S. cerevisiae tim10-1 ts strain growth, BacTiter-Glo, 24 h. inhibition, % at 20 µM. 7,400 compounds, 56% hits. AID 463213, 2010;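 active = inhibition of yeast growth at or above a set limit in either of two repeat tests at 20 µM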;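 also: tim10-1 mutant grown at permissive 25 °C to find synthetic lethal compounds; 0% = DMSO yeast wells and 100% = medium wells without yeast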
tim10 confirm: growth inhibitors of wild-type TIM10 yeast, confirmation, counter-screen for tim10-1 synthetic lethality project, single concentration, luminescence, S. cerevisiae | S. cerevisiae tim10 strain growth, BacTiter-Glo luminescence, 24 h | inhibition, % at 10 µM | 4,600 compounds, 63% hits | shares compounds with TIM10 inh;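 active = inhibition of yeast growth at or above a set limit in either of two replicates at 10 µM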;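 also: this counterscreen used the strain with wild-type TIM10; 0% = yeast with DMSO and 100% = medium wells lacking yeast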
* = called active by the depositor.

CCCCC1C(=O)N(c2ccccc2)N(c2ccc(O)cc2)C1=O (centres undefined) was read as NALP3 yeast inh 26.2, PfHsp90 set2 13.0, tim23-1 inh 11.8, tim10-1 inh 22.2 and TIM10 inh 17.6.
COC(=O)C1(Cc2cc(-c3ccc(Cl)cc3)no2)CCN(C(=O)OC(C)(C)C)CC1 was read as NALP3 yeast inh 11.5, PfHsp90 set2 26.8, tim23-1 inh 28.0, tim10-1 inh 53.8*, TIM10 inh 44.1*, tim10-1 confirm 45.0* and tim10 confirm 39.7*.
For Cn1c(SCC(=O)N2CCCC2)nc2ccccc21 the results were NALP3 yeast inh 8.2, PfHsp90 set2 -2.7, tim23-1 inh -5.8, tim10-1 inh -4.3 and TIM10 inh -16.5.
`CCc1nccn1-c1cc(C(C)(C)C)nc2c(-c3ccc(Cl)cc3)cnn12` gave NALP3 yeast inh 29.0, PfHsp90 set2 -6.5, tim23-1 inh 19.8, tim10-1 inh 37.8 and TIM10 inh 25.0.
`CC(=O)c1ccc(NC(=S)NC2CCCC(C)C2C)cc1` (centres undefined) gave NALP3 yeast inh 18.6, PfHsp90 set2 2.3, tim23-1 inh 45.2, tim10-1 inh 45.0*, TIM10 inh 47.4*, tim10-1 confirm 43.5* and tim10 confirm 36.1*.
COc1ccc(C2CC(=O)Oc3cc(C)cc(C)c32)cc1 (centres undefined) was read as PfHsp90 set2 -34.3, tim23-1 inh 44.0, tim10-1 inh 12.4 and TIM10 inh -7.4.
Cc1ccc(-c2cc3c(N=O)c4ccccc4c-3n[nH]2)cc1 was read as NALP3 yeast inh 4.6, PfHsp90 set2 -31.3, tim23-1 inh 38.3, tim10-1 inh 43.0*, TIM10 inh 44.2*, tim10-1 confirm 10.0 and tim10 confirm 28.6*.
Screening CCOc1ccc(/C(C)=N/NC(=O)c2nnn(-c3nonc3N)c2-c2cccs2)cc1 returned NALP3 yeast inh 5.2, PfHsp90 set2 9.4, tim23-1 inh -17.3, tim10-1 inh -7.9 and TIM10 inh -7.1.
O=C(COc1ccccc1)NC(=S)N1CCc2ccccc21 was read as NALP3 yeast inh 19.6, PfHsp90 set2 -5.7, tim23-1 inh 42.5, tim10-1 inh 42.6*, TIM10 inh 40.6*, tim10-1 confirm 17.6 and tim10 confirm -22.7.
O=C(Nc1nc(-c2ccc([N+](=O)[O-])cc2)cs1)c1c(F)cccc1F was read as NALP3 yeast inh -0.1, PfHsp90 set2 -8.5, tim23-1 inh 2.1, tim10-1 inh -10.0 and TIM10 inh 3.7.
`N#C/C(=C\c1ccc([N+](=O)[O-])o1)C(=O)Nc1ccc(F)cc1` gave NALP3 yeast inh -8.5, PfHsp90 set2 105.5*, tim23-1 inh -106.9, tim10-1 inh 54.7*, TIM10 inh 79.1*, tim10-1 confirm 46.9* and tim10 confirm 96.0*.
For CCc1nc(SCc2ccc(OCC(C)C)cc2)n[nH]1 the results were NALP3 yeast inh 29.8, PfHsp90 set2 -34.6, tim23-1 inh 41.3, tim10-1 inh 20.7 and TIM10 inh 14.1.
`N#C/C(=C\C=C\c1ccccc1[N+](=O)[O-])C(=O)NC1CCCCC1` gave NALP3 yeast inh 12.6, tim23-1 inh 29.9, tim10-1 inh 55.2*, TIM10 inh 43.0*, tim10-1 confirm 47.2* and tim10 confirm 53.0*.
CCSc1nnc(-c2ccc(S(=O)(=O)NCc3cccs3)cc2)o1 was read as NALP3 yeast inh 34.6, tim23-1 inh 46.5, tim10-1 inh 45.0*, TIM10 inh 45.2*, tim10-1 confirm 50.1* and tim10 confirm 30.2*.
Screening Cc1ccc(N2C(=O)CC(Sc3nc4ccccc4o3)C2=O)cc1Cl (centres undefined) returned NALP3 yeast inh 16.3, tim23-1 inh 35.5, tim10-1 inh 58.9*, TIM10 inh 50.2*, tim10-1 confirm 42.9* and tim10 confirm 34.5*.
Screening COc1cc2c(cc1OC)CN(C(=O)/C=C/c1ccccc1[N+](=O)[O-])CC2 returned NALP3 yeast inh 6.5, PfHsp90 set2 8.9, tim23-1 inh -2.1, tim10-1 inh -40.4 and TIM10 inh -49.3.
`COc1cc(/C=C(\C#N)C(=O)N2CCOCC2)cc(Br)c1O` gave NALP3 yeast inh 18.6, PfHsp90 set2 9.3, tim23-1 inh 11.8, tim10-1 inh -7.7 and TIM10 inh 4.8.
O=C(NN1C(=O)/C(=C\c2cccnc2)SC1=S)C(c1ccccc1)c1ccccc1 was read as NALP3 yeast inh 27.5, PfHsp90 set2 -1.5, tim23-1 inh 35.3, tim10-1 inh 45.5*, TIM10 inh 40.3*, tim10-1 confirm 39.2* and tim10 confirm -20.2.
For CCOc1ccc(C(=O)CN2CCN(S(=O)(=O)c3ccc(Br)cc3)CC2)cc1 the results were NALP3 yeast inh 19.4, tim23-1 inh 23.2, tim10-1 inh 17.0 and TIM10 inh 12.8.
COc1ccc2nc(C)cc(N/N=C/c3cccc(OC)c3O)c2c1 was read as NALP3 yeast inh 19.2, PfHsp90 set2 15.0, tim23-1 inh 1.8, tim10-1 inh -4.6 and TIM10 inh -6.6.
For O=[N+]([O-])c1ccc(Nc2nc(NCCO)nc(N3CCCC3)n2)cc1 the results were NALP3 yeast inh 22.6, PfHsp90 set2 8.0, tim23-1 inh 7.5, tim10-1 inh 36.8 and TIM10 inh 6.3.
CCNC(=S)N/N=C/c1cccc(OCc2c(F)cccc2Cl)c1 was read as NALP3 yeast inh -3.5, PfHsp90 set2 -3.1, tim23-1 inh 30.9, tim10-1 inh 44.3*, TIM10 inh 53.3*, tim10-1 confirm 37.0* and tim10 confirm 41.1*.
For CCOC(=O)C1CCCN(C(=O)c2sc3nc(-c4ccc(F)cc4)cn3c2C)C1 (centres undefined) the results were NALP3 yeast inh 12.8, PfHsp90 set2 3.0, tim23-1 inh 41.0, tim10-1 inh 52.7*, TIM10 inh 55.7*, tim10-1 confirm 48.3* and tim10 confirm 42.5*.
Screening CCOCCc1nn2c(=O)cc(CSCC(=O)Nc3cc(C)cc(C)c3)nc2s1 returned NALP3 yeast inh 3.4, PfHsp90 set2 -2.2, tim23-1 inh 6.1, tim10-1 inh -10.8 and TIM10 inh 4.8.
Screening Cc1cc(C)c2c(=O)n(CC(=O)Nc3ccc(Br)c(C)c3)sc2n1 returned NALP3 yeast inh 28.7, PfHsp90 set2 -40.0, tim23-1 inh 18.5, tim10-1 inh 72.0*, TIM10 inh 66.6*, tim10-1 confirm 93.2* and tim10 confirm 93.9*.
